This note sets out measurements from PubChem BioAssay (NCI).

The panel holds about 79,000 compounds, 15% with a hit somewhere; the sample as a whole holds those more often. Activity calls are given as the source filed them. Rule as the data show it: active = growth inhibition above about 70%; inactive = the rest.

This experiment can be described thus: NCI Yeast Anticancer Drug Screen. Data for the bub3 strain (AID 167). The conditions noted are these: S. cerevisiae bub3 mutant strain, at 50.0 µM, stronger effect = higher value. The gist of the method:
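Compounds were applied to a genetically altered yeast strain carrying a cell-cycle control defect. Growth inhibition was scored against vehicle-treated controls.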
In the case of `Cc1cc(N=C2C=CC(=O)C=C2)ccc1O`, the growth inhibition is 15.9% (inactive). In the case of `CCCCOc1ccc([N+](=O)[O-])cn1`, the growth inhibition was -7.6% (inactive). In the case of `CCCCCCCCCc1ccc(COCCCC)cc1`, the growth inhibition is 49.5% (inactive).

As for `CC(C(=O)C(=O)Nc1ccc(Cl)cc1)C(=O)c1ccc(Cl)cc1` (configuration not stated), the growth inhibition was 5.15% (inactive). As for `[N-]=[N+]=Nc1ccnc2c(C(F)(F)F)cccc12`, the growth inhibition is -14.3% (inactive). As for `CCCC(=O)Oc1ccc2ccccc2c1`, the figure is -1.5% (inactive); as for `COc1ccc(OC)c2c(Nc3ccc(S(=O)(=O)O)c4cc(S(=O)(=O)O)cc(S(=O)(=O)O)c34)cc(C)nc12`, 6.8% (inactive). On to `CCOC(=O)c1ccc(NCc2cccc([N+](=O)[O-])c2)cc1`, for which the growth inhibition was 73.8% (active).

`Cc1ccc([N+](=O)[O-])cc1Br`: the growth inhibition is 5.5% (inactive). Consider `C#CCOC(=O)C(N)CS` (configuration not stated), for which the growth inhibition is -4.4% (inactive). In the case of `O=C(Nc1ccc(C2=NCCN2)c(O)c1)c1ccc(C(=O)Nc2ccc(C3=NCCN3)c(O)c2)cc1` it was 7.5% (inactive). As for `C1CCCC(N2N=NC3C4CC(C5N=NN(C6CCCCCC6)C45)C32)CC1` (configuration not stated), the figure is -8.55% (inactive); as for `CC(CN(C)C)CN1c2ccccc2Sc2ccccc21` (configuration not stated), 5.65% (inactive); as for `COc1cc2c(cc1OC)C(=O)C1(CO)COC(=O)C1C2` (configuration not stated), -1% (inactive). In the case of `O=[N+]([O-])c1ccc(/C=N/C(/N=C/c2ccc([N+](=O)[O-])cc2)c2ccc([N+](=O)[O-])cc2)cc1` it was -4.05% (inactive); in that of `CN(C)c1cc(N(C)C)c2cc(C#N)ccc2n1`, 0.9% (inactive); in that of `Nc1nc(=S)c2[nH]cnc2[nH]1`, 9.55% (inactive).
